# Reference: PubChem BioAssay AID1259374 (The Scripps Research Institute Molecular Screening Center, 2018)
# The campaign covered roughly 650,000 compounds. About 5,900 (0.91%) were called active. This is one part of a sample in which actives are shown more often than they occur. Unmarked numbers belong to inactive results. No stated cut-off is given here; in the data, active means inhibition above about 50%; inactive means the rest.
# Target: Microphthalmia-associated transcription factor (Homo sapiens) (UniProt O75030)
# Sequence (O75030 whole entry, looked up): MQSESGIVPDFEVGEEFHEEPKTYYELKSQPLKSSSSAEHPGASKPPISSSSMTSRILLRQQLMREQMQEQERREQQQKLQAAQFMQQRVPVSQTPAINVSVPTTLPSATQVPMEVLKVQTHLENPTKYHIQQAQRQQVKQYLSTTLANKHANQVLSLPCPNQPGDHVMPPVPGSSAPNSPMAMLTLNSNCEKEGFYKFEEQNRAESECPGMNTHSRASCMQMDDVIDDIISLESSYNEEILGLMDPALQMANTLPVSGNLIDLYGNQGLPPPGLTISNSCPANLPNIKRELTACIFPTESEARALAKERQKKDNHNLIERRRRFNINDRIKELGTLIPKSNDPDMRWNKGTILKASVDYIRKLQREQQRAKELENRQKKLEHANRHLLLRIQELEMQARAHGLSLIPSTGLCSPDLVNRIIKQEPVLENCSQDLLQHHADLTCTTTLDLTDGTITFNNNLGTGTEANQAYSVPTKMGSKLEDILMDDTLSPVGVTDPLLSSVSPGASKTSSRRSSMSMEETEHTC
# Experiment: MITF inhibitors, primary screen, biochemical, AlphaScreen, human (AID 1259374);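 further: 0% = vehicle wells with protein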
# Settings: AlphaScreen MITF homodimerization, bead proximity signal; at 2.6 µM; stronger effect = higher value
row,Compound,inhibition
1,COc1ccc2c(c1)CC(C(=O)Nc1ccc(-c3cn[nH]c3)cc1OCc1ccccc1)CO2 (stereo unspecified),62.3% (active)
2,COc1cccc(/C=N/Nc2nc(=O)[nH]nc2C)c1OC,35%
3,CC(=O)c1cccc(-c2ncc(C)c(N)n2)c1,0.72%
4,CN1CC(CO)O/C1=C(C#N)\C=C1\Nc2ccccc2C1=O (stereo unspecified),21.7%
5,O=C(CCN1C(=O)C2CCCCC2C1=O)N1CCc2c(nc(N3CCCC3)[nH]c2=O)C1 (stereo unspecified),-0.41%
6,Cc1ccccc1CC1(C2CCN(C(=O)C(C)C)CC2)NC(=O)N(CCCN(C)C)C1=O (stereo unspecified),4.98%
7,COc1ccc(C2C(C(C)=O)=C(C)N=C3SCC(=O)N32)c(OC)c1 (stereo unspecified),63.8% (active)
8,CC1CCc2sc(NC(=O)c3ccccc3[N+](=O)[O-])c(C#N)c2C1 (stereo unspecified),11.5%
9,C/C(N)=C(/C#N)C(=O)CSc1cccc[n+]1[O-],-1.32%
10,C=CCn1c(C)c(/C=c2/sc3n(c2=O)C(c2ccc(OC)c(Br)c2)C(C(=O)OCC)=C(C)N=3)c2ccccc21 (stereo unspecified),-0.97%
11,Cc1cc(OCCCCN2CCOCC2)ccc1C(C)C,27.1%
12,Cc1ccccc1S(=O)(=O)Cc1ccc(C(=O)NCCCN2CCCCCC2)o1,-6.96%
13,COc1ccc(CCNC(=S)NCCCn2ccnc2)cc1,8.73%
14,O=C1c2ccccc2C(O)N1Cc1ccccc1Cl (stereo unspecified),79.6% (active)
15,CC(=O)c1ccc(N2CN=C3SCC(=O)N3C2)cc1,9.73%
16,COCC(=O)Nc1ccc2nc(C)n(-c3ccc(F)cc3)c(=O)c2c1,-0.07%
17,COc1ccc(S(=O)(=O)/N=C2/C=C(Nc3ccc(O)cc3)C(=O)c3ccccc32)cc1,20%
18,CCOc1cc(/C=N/NC(=O)CC(=O)NCC(C)C)ccc1O,14.6%
19,COc1cc(CN2CCN(c3ccccc3OC)CC2)cc(OC)c1,10.9%
20,COc1ccc(CN2CCN(C(=O)c3ccc(F)cc3)CC2)cc1OC,6.68%
21,CC1(C)CC(=O)C2=C(C1)Nc1ccccc1N(C(=O)Cc1ccccc1)C2c1ccc(-c2ccc([N+](=O)[O-])cc2)o1 (stereo unspecified),65.2% (active)
22,COc1ccc(CN2CCC3(CC2)c2ccccc2[C@@H](NC(=O)CSC)[C@@H]3OC)cc1,5.12%

row,Compound,inhibition
1,C=CCC1(CC=C)CCCN1C(=O)CC1C(=O)NCCN1Cc1ccccc1C (stereo unspecified),5.18%
2,COc1ccc(-c2cc(C(=O)OCC(=O)/C(C#N)=C(\C)N)c3ccccc3n2)cc1,7.78%
3,COc1ccc(C(=O)N2CCN(Cc3cccc(OC)c3)CC2)cc1,45.7%
4,COc1ccc(-c2nnn(CC(=O)NCc3ccc(C)cc3)n2)cc1OC,16.6%
5,Cn1c(=O)oc2cc(S(=O)(=O)N3CCC(C(=O)NC(C)(C)C)CC3)ccc21,70.2% (active)
6,COc1cc(OC)c(OC)cc1CN1CCN(C(=O)c2ccccc2F)CC1,17.8%
7,NS(=O)(=O)c1cccc(NC(=O)COc2ncnc3sc(-c4ccccc4)cc23)c1,51.8% (active)
8,O=C(CN1CCCCCC1)N/N=C/c1ccc(Cl)cc1,20%
9,COc1ccc(Nc2cc(N3CCN(c4ncccn4)CC3)c3noc4c3c2C(=O)c2ccccc2-4)cc1,0.37%
10,CCOC(=O)N1CCC(N(CCOC)C(=S)Nc2ccccc2F)CC1,-9.05%
11,O=C(CCN1C(=O)/C(=C\c2ccco2)SC1=S)Nc1cccc(C(=O)O)c1,2.65%
12,CC(C)C[C@@H]1NC(=O)[C@@H]2C[C@H](NC(=O)Nc3c(Cl)cccc3Cl)CN2C1=O,2.93%
13,COc1cccc(/C=C(\C#N)c2nc3ccc(C)cc3[nH]2)c1OC,7.46%
14,COc1ccc(/C(C)=N/N)cc1CN1CCCCC1,-0.23%
15,COC(=O)c1sc(NC(=O)c2ccncc2)c(C#N)c1C,22.1%
16,C=CCc1ccccc1OCCN1CCNCC1,26.5%
17,Cc1cccc(NC(=O)c2sc3nc4c(cc3c2N)CCC4)c1C,21.2%
18,COc1cc(Br)cc(CN2CCCN(C)CC2)c1O,7.81%
19,COc1cc(CN2CCN(CCO)CC2)c([N+](=O)[O-])cc1OC,13.5%
20,CCOC(=O)N1CCC(N(CCN(C)C)C(=S)Nc2cccc(F)c2)CC1,-2.5%
21,O=C(OCC(=O)N1CCN(C(=O)c2ccco2)CC1)c1ccc(O)cc1,-0.03%
22,COc1ccc(Cn2nnc(C(=O)Nc3cccc(Cl)c3)c2N)cc1,61.4% (active)

row,Compound,inhibition
1,CCOC(=O)COc1cc2occ(Oc3cnn(-c4ccccc4)c3)c(=O)c2cc1CC,9.58%
2,Cc1nnc(N2CCC(Cc3ccccc3)CC2)c2ccccc12,66.8% (active)
3,CC1CCC2C(=O)N(c3cccc(Cl)c3)C(=O)C2C1 (stereo unspecified),8.52%
4,COc1cc(C(=O)NC(c2ccccc2Cl)c2cc([N+](=O)[O-])c3cccnc3c2O)cc(OC)c1OC (stereo unspecified),24.9%
5,COc1ccc(Br)cc1CN1CCN(C(=O)c2cccnc2)CC1,88.2% (active)
6,COc1ccccc1CN1CC(C)OC(C)C1 (stereo unspecified),82.9% (active)
7,CCOC(=O)c1ccc(N2CCN(c3ccc(F)cc3)CC2)c(NC(=O)Nc2ccc(OC)cc2OC)c1,-1.5%
8,COc1ccccc1C(=O)N1CCN=C1SCc1cccnc1,-16.8%
9,Cc1[nH]c(=O)[nH]c(=O)c1S(=O)(=O)N1CCOc2ccccc21,5.78%
10,CCOc1ccc(CN2CCN(Cc3cc(OC)ccc3O)CC2)cc1,20.6%
11,CCN1C(=O)/C(=C/c2ccc(-c3ccc(Br)cc3)o2)N(CC)C1=S,-10.4%
12,CCNC(=S)NNC(=O)c1cccc(S(=O)(=O)Nc2ccc(C)cc2C)c1,6.71%
13,O=C(Nc1ccc(-c2cn3ccccc3n2)cc1)c1ccc(Br)o1,11.4%
14,O=C(COc1ccccc1)NCc1cccnc1,-5.7%
15,c1cc2c(cc1Cn1nnnc1CN1CCN(C3CCCC3)CC1)OCO2,7.92%
16,CCN1CCN(CC(=O)c2cc(OC)c(OC)c(OC)c2)CC1,6.5%
17,CC(C)c1cc(Br)ccc1OCCOCCN1CCN(C)CC1,-24.1%
18,Cc1cccc(NC(=O)C(c2ccccc2)N2CCOCC2)c1 (stereo unspecified),2.38%
19,COc1ccccc1NC(=O)Cn1cnc2sc(C(=O)O)c(C)c2c1=O,-5%
20,CN(CCc1ccccn1)Cc1cccnc1,73.8% (active)
21,COc1cccc(C(=O)N2CCN(C(=O)c3cccc(OC)c3)CC2)c1,-5.18%
22,Oc1c(CN2CCN(c3cccc(Cl)c3)CC2)cc(Br)c2cccnc12,-1.04%
